Among the data in PubChem BioAssay (NCI) are growth values, retold here.

Among the test systems are NCI-H23 lung; NCI-H226 lung; NCI-H322M lung; HOP-62 NSCLC; NCI-H460 lung; HOP-92 NSCLC; NCI-H522 lung; A549/ATCC NSCLC; 786-0 renal; COLO 205 colon.
Assay in all cases: NCI-60 one-dose screen, 48 h (100 = growth as untreated, 0 = no growth, -100 = all killed)
Details in all cases: 10 µM unless noted

SMILES strings stand for the structures. About 83,000 compounds went through this panel and 20% of them were active in at least one assay; those are over-represented in the sample as a whole.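 Interpretation: 100, growth as untreated; towards 0, rising growth inhibition; 0, no net growth; 0 to -100, cell death. Compounds scoring below 10 were considered active.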 A number with no mark means an inactive call. Active and inactive are the calls of the source.

In the case of `Cc1ccc(C2=NN(c3ccc(S(=O)(=O)NC(=O)NCc4ccccc4)cc3)C(c3ccc(N(C)C)cc3)C2)c(C)c1` (stereo not given), the growth in the experiment on NCI-H23 lung was 49.4%; with NCI-H226 lung, 77.7%; with NCI-H322M lung, 56.3%; in the experiment with HOP-62 NSCLC it was 74.9%; in the experiment on NCI-H460 lung, 31.3%; in the experiment with HOP-92 NSCLC it was 82.3%. The growth with NCI-H522 lung is 49.7%; in the experiment on A549/ATCC NSCLC it was 22.1%; in the experiment with 786-0 renal it was 68.5%; in the experiment with COLO 205 colon it was 62.1%.

With `CCCCOc1nc2c(C)cccc2cc1C1CNC(=O)c2ccccc2N1` (stereo not given), the growth in the experiment on NCI-H23 lung was 80%; in the experiment with NCI-H226 lung it was 89%; in the experiment with NCI-H322M lung, 105%; with HOP-62 NSCLC it was 56.2%; with NCI-H460 lung, 56.2%; in the experiment on HOP-92 NSCLC, 62.6%. In addition, the growth was 44.8% in the experiment with NCI-H522 lung, 60.1% in the experiment on A549/ATCC NSCLC, 46.2% in the experiment on 786-0 renal and 90.8% with COLO 205 colon.

In the case of `COc1ccc(-c2nc(-c3nc4ccc(F)cc4[nH]3)cc3c2[nH]c2ccccc23)cc1`, the growth was 53.3% in the experiment on NCI-H23 lung; 70.6% in the experiment on NCI-H226 lung; 19% in the experiment on NCI-H322M lung; 48.7% in the experiment on HOP-62 NSCLC; 10.5% in the experiment on NCI-H460 lung; 31.8% in the experiment with HOP-92 NSCLC. The growth is 44.4% with NCI-H522 lung, 14.3% in the experiment with A549/ATCC NSCLC, 63.2% in the experiment with 786-0 renal and 44.1% in the experiment with COLO 205 colon.

With `CC(C)C(C(=O)CCN(C)C)c1ccc(Cl)cc1` (stereo not given), the growth in the experiment with NCI-H23 lung is 103%; in the experiment on NCI-H226 lung it was 94.9%; with NCI-H322M lung, 99.3%; in the experiment with HOP-62 NSCLC, 98.4%; in the experiment on NCI-H460 lung it was 104%; in the experiment on HOP-92 NSCLC, 96.8%. Further, the growth in the experiment with NCI-H522 lung was 74.2%; in the experiment on A549/ATCC NSCLC, 61.6%; with 786-0 renal, 102%; with COLO 205 colon, 106%.

On to `O=C(/C=C/CN1CCCCC1)Nc1cc2c(Nc3ccc(F)c(Cl)c3F)ncnc2cc1OCCOC(F)F`, for which the growth in the experiment with NCI-H23 lung was 26.3%; in the experiment on NCI-H226 lung, 28.6%; in the experiment on NCI-H322M lung, 5.03% (active); in the experiment with HOP-62 NSCLC, 20.6%; with NCI-H460 lung, 21.7%; in the experiment with HOP-92 NSCLC it was -39.2% (active). Moreover, the growth in the experiment on NCI-H522 lung was -32% (active); in the experiment on A549/ATCC NSCLC, 18.2%; in the experiment on 786-0 renal, 10.7%; in the experiment on COLO 205 colon it was 24.8%.

Take `Cc1ccc2c(c1)C(=O)C(c1c(-c3[nH]c(=O)c4ccc(C)cc4c3O)c(O)c3ccccc3c1O)=NC2=O`: the growth is 15.5% in the experiment with NCI-H23 lung; -1.84% (active) with NCI-H226 lung; 38.8% in the experiment on NCI-H322M lung; 8.69% (active) in the experiment with HOP-62 NSCLC; -39.8% (active) in the experiment with NCI-H460 lung; 38.7% in the experiment on HOP-92 NSCLC. Further, the growth was 7.58% (active) in the experiment on NCI-H522 lung, 21.8% in the experiment on A549/ATCC NSCLC, 12.7% in the experiment on 786-0 renal and 69.9% in the experiment with COLO 205 colon.

For `COc1ccc(/C=N/NC(=O)Cn2c(Cc3cccc4ccccc34)nc3ccccc32)cc1`, the growth is 90.3% with NCI-H23 lung; 92.7% in the experiment with NCI-H226 lung; 84.5% in the experiment with NCI-H322M lung; 89.3% with HOP-62 NSCLC; 106% in the experiment on NCI-H460 lung; 101% in the experiment with HOP-92 NSCLC. Moreover, the growth in the experiment with NCI-H522 lung was 77.7%; in the experiment on A549/ATCC NSCLC, 95%; in the experiment on 786-0 renal, 102%; in the experiment on COLO 205 colon it was 106%.

As for `CC(Cc1nnc(SCC(=O)Nc2ccc(I)cc2)n1N)c1ccccc1` (stereo not given), the growth with NCI-H23 lung was 99.8%; in the experiment on NCI-H226 lung, 87.2%; in the experiment with NCI-H322M lung, 95.7%; in the experiment with HOP-62 NSCLC, 71%; in the experiment with NCI-H460 lung it was 96.1%; in the experiment on HOP-92 NSCLC, 76.7%. The growth with NCI-H522 lung was 82.8%; with A549/ATCC NSCLC, 100%; in the experiment with 786-0 renal, 72%; in the experiment on COLO 205 colon, 93.9%.

Regarding `Clc1nc2ccccc2nc1CI`, the growth is 86% in the experiment on NCI-H23 lung; 68.2% in the experiment with NCI-H226 lung; 89.9% in the experiment with NCI-H322M lung; 105% in the experiment on HOP-62 NSCLC; 108% in the experiment on NCI-H460 lung; 90.9% in the experiment on HOP-92 NSCLC. Moreover, the growth with NCI-H522 lung was 3.79% (active); with A549/ATCC NSCLC, 117%; in the experiment on 786-0 renal it was 101%; in the experiment on COLO 205 colon, 120%.

As for `CCC1CCc2nc3sc(C(=O)Nc4ccccc4C)c(N)c3cc2C1` (stereo not given), the growth in the experiment on NCI-H23 lung is 51.1%; with NCI-H226 lung, 62.7%; in the experiment with NCI-H322M lung, 56.5%; in the experiment with HOP-62 NSCLC, 54.5%; with NCI-H460 lung, 31.5%; with HOP-92 NSCLC, 41.9%. Also, the growth in the experiment on NCI-H522 lung was 28.6%; with A549/ATCC NSCLC it was 41.2%; in the experiment on 786-0 renal it was 50.6%; in the experiment on COLO 205 colon it was 17%.

For the compound `C=C1C(=O)O[C@H]2[C@H]1CC/C(COC(=O)NCc1ccc(OC)cc1)=C\CC[C@@]1(C)O[C@@H]21`, the growth with NCI-H23 lung is 74.2%; in the experiment with NCI-H226 lung, 64.5%; with NCI-H322M lung it was 84.6%; with HOP-62 NSCLC, 67.5%; in the experiment on NCI-H460 lung it was 77.7%; in the experiment with HOP-92 NSCLC it was 63.3%. Also, the growth is -55.5% (active) in the experiment with NCI-H522 lung, 69.1% in the experiment with A549/ATCC NSCLC, 15.6% in the experiment on 786-0 renal and -17.7% (active) with COLO 205 colon.

On to `COc1cc(OC)c(C(=O)/C=C/c2cccc(C(F)(F)F)c2)c(OC)c1`, for which the growth with NCI-H23 lung was 5.06% (active); in the experiment on NCI-H226 lung, 25.1%; with NCI-H322M lung, 13.2%; in the experiment on HOP-62 NSCLC it was 18.7%; in the experiment with NCI-H460 lung it was -1.87% (active); in the experiment on HOP-92 NSCLC, 2.76% (active). Further, the growth is -31.8% (active) in the experiment on NCI-H522 lung, 6.1% (active) in the experiment on A549/ATCC NSCLC, 13.4% with 786-0 renal and 12.9% with COLO 205 colon.

Turning to `Clc1cccc(Cl)c1Cn1c(-c2cncs2)nc2ccccc21`, the growth with NCI-H23 lung was 71%; with NCI-H226 lung it was 88.6%; in the experiment on NCI-H322M lung, 87.5%; in the experiment with HOP-62 NSCLC it was 97%; in the experiment on NCI-H460 lung, 101%; in the experiment on HOP-92 NSCLC, 71%. The growth with NCI-H522 lung is 76.6%; in the experiment with A549/ATCC NSCLC it was 73.1%; with 786-0 renal, 87.6%; in the experiment with COLO 205 colon it was 99.5%.
